Measured values taken from PubChem BioAssay AID777 (Sanford-Burnham Center for Chemical Genomics, 2007).
Screen size: about 96,000 compounds; about 19,000 (20%) were called active. These entries were drawn from the full list. A number with no mark means an inactive call.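 How the source made its calls: active means blocking of liver enzyme CYP2C9 beyond about 50% at 5 µM (limit read from the data); inactive means the rest.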

Each molecule was assayed against Cytochrome P450 2C9 (Homo sapiens) (UniProt P11712) (assay: blockers of cytochrome P450 2C9 activity – biochemical, luminescence, ADME assay, primary screen (AID 777)). Details: CYP2C9 Supersomes, luciferin-H conversion, at 5 µM, stronger effect = higher value.
Chain of Cytochrome P450 2C9 (Homo sapiens) (P11712 whole entry, looked up): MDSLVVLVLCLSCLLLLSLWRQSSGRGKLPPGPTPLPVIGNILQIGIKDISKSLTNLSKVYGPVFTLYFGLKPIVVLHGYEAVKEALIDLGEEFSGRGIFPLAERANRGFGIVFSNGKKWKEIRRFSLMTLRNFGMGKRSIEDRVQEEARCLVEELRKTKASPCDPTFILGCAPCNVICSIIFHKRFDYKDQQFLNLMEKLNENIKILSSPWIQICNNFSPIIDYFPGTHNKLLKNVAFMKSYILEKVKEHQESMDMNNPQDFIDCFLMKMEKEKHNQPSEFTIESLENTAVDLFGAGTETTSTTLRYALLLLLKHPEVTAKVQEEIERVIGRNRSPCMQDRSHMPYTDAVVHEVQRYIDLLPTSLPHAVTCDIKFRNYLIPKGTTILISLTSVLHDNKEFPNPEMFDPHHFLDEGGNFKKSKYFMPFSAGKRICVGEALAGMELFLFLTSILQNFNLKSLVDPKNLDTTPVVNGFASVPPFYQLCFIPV

Compound	inhibition
CSc1ccc(C#N)cc1NC(=O)c1ccc(Cl)cc1	6.3%
CCCNC(=O)c1ccc(Cl)c(Cl)c1	-10.8%
Cc1[nH]n(-c2ccc([N+](=O)[O-])cc2)c(=O)c1C=NCCN1CCN(C(=O)c2ccccc2F)CC1	16.8%
Fc1ccc(Cn2nnnc2C(c2cccs2)N2CCCCCC2)cc1 (stereo not drawn)	83.4% (active)
O=C(Cn1c(-c2cncs2)nc2ccccc21)NC1CCCC1	2.4%
CCOC(=O)C1CCCN(C(=O)c2sc3nc(C)nc(N4CCOCC4)c3c2C)C1 (stereo not drawn)	23.1%
c1cnc(NC2C3CC4CC(C3)CC2C4)nc1 (stereo not drawn)	25.9%
CCOn1c(SC(C)C)nc2ccccc2c1=O	17.6%
CCOC(=O)N1CCC(C(N)=O)CC1	-7.1%
CC1(C)CC(CCC(=O)Nc2ccccc2Cl)C(=O)O1 (stereo not drawn)	-35.4%
Cc1cc(C(=O)COC(=O)CCCN2C(=O)c3ccccc3C2=O)c(C)n1C	-21.1%
CCN(c1ccc2c(c1)OCO2)S(=O)(=O)c1cc(Br)cc2c1N(C(=O)C1CC1)CC2	33.6%
Cc1cccc(N2CCN(C(=O)C3CCN(S(=O)(=O)c4cnc[nH]4)CC3)CC2)c1C	30.4%
COc1ccc2c3c(c(=O)oc2c1OCC(=O)C(C)(C)C)CCCC3	25.4%
CCCC(C(=O)n1nc(C)cc1C)C(NS(=O)(=O)c1ccc(C)cc1)c1ccccc1 (stereo not drawn)	-1.9%
FC(F)(F)c1cc(-c2ccco2)nc(N2CCOCC2)n1	-16.1%
Cc1cnc(NC(=O)CSc2nnc(-c3ccc(Cl)cc3Cl)n2N)s1	46.7%
OCCCN1c2ccccc2Nc2nnc(-c3ccccc3)cc21	46.3%
O=S1(=O)CCN2C(=N1)SC1=C2CCN(Cc2ccccc2)C1	0.4%
CCCCCCOc1ccc(OC(=O)c2cccnc2)cc1	10%
Cc1cc(NCc2ccco2)n2c(nc3ccccc32)c1C#N	20.4%
O=S(=O)(NCCOc1cccc2cccnc12)c1ccc(F)cc1	-234%
O=c1c2ccccc2nc2n1C(CSc1ccc(F)cc1)CN2 (stereo not drawn)	1.1%
O=C(Nc1nnc(C2CC2)s1)c1ccccn1	-32.1%
CSCCC(Nc1nc2ccccc2s1)C(=O)O (stereo not drawn)	25.8%

Compound	inhibition
Cc1cccc(CCNS(=O)(=O)c2ccc(S(=O)(=O)NC3CCCC3)cc2)c1	65.4% (active)
O=C(CSc1nc2ccccc2o1)N1CCN(c2ccccc2)CC1	29.7%
O=C(COc1ccccc1)N1CCc2ccccc2C1	39.9%
Cc1ccc(OCC(=O)Nc2ccc(-c3nc4ncccc4o3)cc2)cc1	-6.6%
O=C(Nc1ccccc1C(F)(F)F)c1cc(-c2ccc(O)cc2)on1	-234%
COc1ccc(-c2nnn(Cc3nc(N)nc(N4CCCCC4)n3)n2)cc1	17.3%
Cc1nn(CCOc2ccccc2)c(=O)n1-c1ccccc1F	-10%
O=C(Nc1c2c(nn1-c1ccc(F)cc1)CS(=O)C2)C12CC3CC(CC(C3)C1)C2 (stereo not drawn)	14.4%
O=C(Nc1ccc(S(=O)(=O)N2CCc3ccccc3C2)cc1)c1ccccc1	1.2%
CC(=O)CCS(=O)(=O)c1ccc(C)c(C)c1	-62.6%
O=C(Nc1sc2c(c1-c1nc3ccccc3[nH]1)CCCC2)C1CC1	40.5%
NC(CSC12CC3CC(CC(C3)C1)C2)C(=O)O (stereo not drawn)	9.2%
CCOc1ccc(Nc2nc(Cc3nnc(SCC(=O)NC4CCCC4)n3C)cs2)cc1	65.6% (active)
O=C(CCCN1C(=O)c2cccc3cccc(c23)C1=O)N1CCN(Cc2ccc3c(c2)OCO3)CC1	-138%
O=c1c2c(nc3nc[nH]n13)CCC2	-10.5%
CCOC(=O)c1ccc(-c2ccc(C(=O)Nc3cccnc3)o2)cc1	14.6%
O=C(CCc1ccccc1)Nc1cccc(-c2nnc(-c3ccco3)o2)c1	19.3%
N#Cc1nc(Cc2ccccc2)oc1NCCc1ccccc1	39.2%
Cc1cnc(NC(=O)CSc2c(Cl)cccc2Cl)s1	1.4%
O=C(Nc1cccc(C(=O)N2CCCC2)c1)c1ccccc1	31.3%
Cc1cc(C)cc(N(CC(=O)N2CC=C(c3ccccc3)CC2)S(=O)(=O)c2c(C)noc2C)c1	90.8% (active)
c1ccc(COc2nsnc2N2CCOCC2)cc1	30.3%
O=C(CSc1ccc(/C=N/NC(=O)c2cccc(F)c2)o1)Nc1ccccc1	80.3% (active)
CC(=O)c1cccc(NC(=O)c2ccncc2)c1	68.3% (active)
Cc1cc(C)c(C#N)c(SCc2ccc3c(c2)OCO3)n1	90.5% (active)

Compound	inhibition
O=C1c2ccccc2C(=O)N1Cc1cc(-c2ccccc2Cl)no1	-135%
O=c1cc(CSc2ccccn2)nc(N2CCN(c3ccccc3)CC2)[nH]1	3.6%
Cc1cc(C(=O)O)c(S(C)(=O)=O)s1	-5.1%
CCCC(=O)Nc1ccccc1N1CCN(C(=O)c2ccccc2)CC1	35.7%
CCOC(=O)N1CCN(S(=O)(=O)c2cc(Br)cc3c2N(C(=O)C2CC2)CC3)CC1	50.2% (active)
Cc1cc2cc(CN(Cc3cccs3)Cc3nnnn3CC3CCCO3)c(=O)[nH]c2cc1C (stereo not drawn)	-32.2%
Cc1c(NC(=O)c2cc(-c3ccc(Cl)s3)nc3ccccc23)c(=O)n(-c2ccccc2)n1C	29.3%
O=C(O)C1CC(=O)N(Cc2cccnc2)C1 (stereo not drawn)	-22%
Cc1nc(C)c2c(c1C(F)(F)F)-c1ccccc1C2(F)F	-9.6%
Cc1ccc(Cn2ccc(NC(=O)c3cc(C(C)C)on3)n2)cc1	97.5% (active)
CCNC(=S)Nc1cccc(Cl)c1C	16%
CC(C)Cc1ccc(S(=O)(=O)N2CCN(C(=O)c3ccco3)CC2)cc1	17%
CC(=O)c1ccc(NC(=O)N[C@@H](Cc2ccccc2)C(=O)O)cc1	4.2%
Cn1c(SCC(=O)C(C)(C)C)nnc1-c1ccccn1	-0.6%
OCCN(Cc1ccccc1)Cc1ccc(Cl)cc1	87.6% (active)
Cc1cccc(NC(=O)CSc2nnc(CCCCCNC(=O)OC(C)(C)C)o2)c1C	67.6% (active)
C=C1c2cc(CC)ccc2NC(=O)N1c1ccc(C)cc1	10.6%
Fc1ccc(-c2ccc(-c3nn4c(-c5ccco5)nnc4s3)o2)cc1	7.3%
N#CCCN1CCN(S(=O)(=O)c2ccc(S(=O)(=O)NC3CC3)cc2)CC1	9.6%
Cn1c(=O)n(C)c2cc(S(=O)(=O)N3CCCc4ccccc43)ccc21	66.5% (active)
Fc1ccc2nc(-c3ccccc3)nc(SCc3nnc(-c4ccccc4)o3)c2c1	76.7% (active)
CC1=C(C(=O)Nc2ccc(Cl)cc2)C(c2ccco2)NC(=O)N1 (stereo not drawn)	0.4%
O=C(NCc1ccc2c(c1)OCO2)c1ccc2c(c1)C(=O)N(CC1CCCO1)C2=O (stereo not drawn)	2.3%
O=C(Nc1ccccc1C(=O)N1CCOCC1)C1CCC(=O)N1C1CCCC1 (stereo not drawn)	-9.2%
CCOc1ccc(S(=O)(=O)NCC2CCCO2)cc1 (stereo not drawn)	7.4%

Compound	inhibition
CCOC(=O)c1ccc(NC(=O)Cn2nnc(-c3ccc(C)cc3)n2)cc1	32%
Cc1ccccc1OCC(=O)Nc1ccc(N2CCN(C(=O)C(C)C)CC2)c(Cl)c1	68.8% (active)
Cc1ccc(OC(=O)c2cc3ccccc3o2)cc1	-2.9%
O=C(Nc1cc2ccccc2oc1=O)C1CCCCC1	3.6%
O=c1cc(CSc2ccc(Cl)cc2)nc(N2CCOCC2)[nH]1	8.5%
CCc1ccccc1NC(=O)c1cccs1	-6.7%
CCC(=O)NC(Nc1cc(C)ccn1)(C(F)(F)F)C(F)(F)F	23.8%
CCC(C)N1C(=O)S/C(=C/c2ccc(Sc3nc4ccccc4[nH]3)o2)C1=O (stereo not drawn)	60% (active)
Nc1ccc(-c2nnc(-c3ccc(-c4ccccc4)cc3)o2)cc1	78.7% (active)
CCC(=O)N1CCc2cc(S(=O)(=O)NC(C(=O)N3CCc4ccccc4C3)C(C)C)ccc21 (stereo not drawn)	27%
O=C(COC(=O)c1ccc2c(c1)OCCO2)NCc1ccccc1	-9.3%
COc1ccc(CC(NC(C)=O)C(=O)NC2CCN(C(=O)Nc3ccc(C#N)cc3)CC2)cc1OC (stereo not drawn)	9.3%
Cc1nc2ccccc2cc1O	-22.9%
Cc1cccc(-n2cnc(C(=O)Nc3cccnc3)c2)n1	88.2% (active)
CCOC(=O)C1CCCN(C(=O)CN(c2ccc(OC)cc2)S(=O)(=O)c2c(C)noc2C)C1 (stereo not drawn)	11%
CSc1ccc(C#N)cc1NC(=O)c1cccc(Cl)c1	18.2%
CC(C)(C)c1cc2cccnc2n1Cc1ccccc1	0.7%
O=C1C2C3C=CC(C4CC34)C2C(=O)N1/N=C/c1ccc(-c2ccccc2[N+](=O)[O-])o1 (stereo not drawn)	36.8%
Cc1cc(C)nc(SCc2ccccc2C#N)n1	-24.8%
Cn1c(=O)[nH]c(=O)c2c1nc(Br)n2CCCCSc1nc2ccccc2o1	67.6% (active)
OC1CN=C2Sc3ccccc3N2C1 (stereo not drawn)	-6.8%
CCCc1nc2ccccc2c(C(=O)OCC(=O)c2ccc3c(c2)NC(=O)CO3)c1CC	-20.4%
Cc1ccc(C(C(=O)NCc2ccco2)N(CC2CCCO2)C(=O)Cn2nnc3ccccc32)cc1 (stereo not drawn)	14.4%
